PubChem BioAssay (EPA / NIEHS)
Several values for one entry are separate records, joined by “and”; a condition that tells them apart may be missing. Equal values may be shown once. Inconclusive results are not listed. Activity calls are given as the source filed them. How the source made its calls, unless noted: active means hit-call score of the fitted dose curve at least 0.9, where 1 is the maximum; inactive means score below 0.9.

Assays:
[1] = CCTE_Shafer_MEA_dev_network_spike_duration_std: CCTE's Neural Network Formation Assay for Standard Deviation of Network Spike Duration, Shafer Lab (AID 2284052);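 further: hits are decreases in network spike duration SD versus DMSO vehicle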
In short: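 Network spike duration variability was collapsed across recordings on days 5, 7, 9 and 12 by trapezoidal area-under-curve and fitted downward against DMSO. Cultures were rat cortical neurons on PEI-coated MEA plates, dosed continuously from plating, refed with compound DIV 5/9.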

[2] = CCTE_Shafer_MEA_dev_per_network_spike_spike_number_mean: CCTE's Neural Network Formation Assay for Mean Number of Spikes in a Network Spike, Shafer Lab (AID 2284053);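 on AC50: fitted as decrease in spikes per network spike relative to DMSO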
In short: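 Mean spike count within each network spike, taken in a 0.05 s window at its peak, was recorded on days 5, 7, 9 and 12 and integrated as trapezoidal area under the curve. Rat cortical cultures on MEA plates received continuous compound from day 0, refreshed at medium changes on DIV 5 and 9.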

[3] = CCTE_Shafer_MEA_dev_per_network_spike_spike_percent: CCTE's Neural Network Formation Assay for Percent of Spikes in a Network Spike, Shafer Lab (AID 2284054)
In short: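 Metric: fraction of spikes falling in a 0.05 s window at network-spike peaks. Recordings were made on days 5, 7, 9 and 12 and collapsed by trapezoidal AUC. Cultures were rat cortical neurons on MEA plates, dosed continuously from plating, re-dosed at media changes.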

[4] = CCTE_Shafer_MEA_acute_AB: CCTE's Alamar Blue Assay for Cytotoxicity in the Neural Acute Assay, Shafer Lab (AID 2284069; active means hit-call score of the fitted dose curve at least 0.9, where 1 is the maximum;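 further: active compounds lower the viability signal compared with DMSO wells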)
In short: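 Resazurin reduction (CellTiter Blue, 1:6 in fresh medium) read at ex 544/em 590 nm marks viability loss relative to DMSO. Cells: primary rat cortical neuron networks on microelectrode arrays, treated after baseline recording at 13 or 15 days in vitro.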

[5] = CCTE_Shafer_MEA_dev_AB: CCTE's Alamar Blue Assay for Cytotoxicity in the Neural Network Formation Assay, Shafer Lab (AID 2284083; active means hit-call score of the fitted dose curve at least 0.9, where 1 is the maximum;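 further: resazurin reduction fluorescence as viability of cultured neurons; twelve days of exposure from plating with re-dosing on DIV 5 and 9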)
In short: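 Resazurin fluorescence, relative to DMSO, gauges viability after twelve days of exposure that began at plating of rat cortical neurons (1.5 x 10^5 cells/well, 48-well MEA); treatment renewed with full medium exchange on DIV 5 and 9.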

[6] = CCTE_Shafer_MEA_acute_LDH: CCTE's Lactate Dehydrogenase Assay for Cytotoxicity in the Neural Acute Assay, Shafer Lab (AID 2284086; active means hit-call score of the fitted dose curve at least 0.9, where 1 is the maximum;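 further: active means LDH release rises above DMSO vehicle level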)
In short: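 Cytotoxicity readout: spectrophotometric LDH activity in supernatant of rat primary cortical neurons, post-plating day 13 or 15, sampled after 40 min compound exposure; signal gain relative to DMSO baseline.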

[7] = CCTE_Shafer_MEA_dev_mutual_information_norm: CCTE's Neural Network Formation Assay for Mutual Information Normalization, Shafer Lab (AID 2284091);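 on AC50: mutual information between electrodes summarised as area under curve across four recording days; potency is for a decrease in mutual information relative to DMSO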
In short: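 Shared information across electrodes, tracked on days 5, 7, 9 and 12 of network development and collapsed as trapezoidal area under the curve. Rat cortical cultures were treated continuously from plating, with treatment renewed at feeds on DIV 5 and 9; DMSO baseline, negative-direction fit.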

[8] = CCTE_Shafer_MEA_dev_correlation_coefficient_mean: CCTE's Neural Network Formation Assay for Mean Correlation Coefficient, Shafer Lab (AID 2284093);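 on AC50: well mean pairwise spike train correlation integrated as AUC over recording days 5 to 12; potency fitted for loss of correlation relative to DMSO vehicle wells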
In short: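 Primary rat cortical neurons on PEI-coated 48-well MEA plates (16 electrodes/well) were exposed from plating day 0 through DIV12, with compound renewed at DIV5 and 9. Pairwise spike correlations were averaged per well; trapezoidal AUC across DIV5, 7, 9, 12.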

[9] = IUF_NPC1b_proliferation_BrdU_72hr: Leibniz Research Institute for Environmental Medicine (IUF) 72-hour Neural Progenitor Cell Bromodeoxyuridine (BrdU) Proliferation Assay (NPC1b) (AID 2284207)
In short: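 Human fetal cortex-derived (GW 16-19) neural progenitor spheres, 0.25-0.35 mm, one per well in EGF/FGF proliferation medium, exposed to compound for 72 h at 37C, pH 7.2-7.6. BrdU incorporation over the final 16 h read by luminescence ELISA, relative to DMSO.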

[10] = CCTE_Mundy_HCI_Cortical_Synap_Neur_Matur_NeuriteSpotCountPerNeuriteLength: CCTE's Synaptogenesis and Neurite Maturation Assay in rat cortical cells for Neurite Spot Count per Neurite Length, Mundy Lab (AID 2284210)
In short: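 Synaptophysin spots per unit neurite length, measured by automated imaging of MAP2/synaptophysin/Hoechst-stained neurons. Cultures from rat cortex received chemical at DIV 7 with media change through DIV 12; glial growth arrested by AraC at DIV 5; DMSO baseline.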

[11] = CCTE_Mundy_HCI_Cortical_NOG_NeuriteCount: CCTE's Neurite Outgrowth Assay in rat cortical cells for Neurite Count, Mundy Lab (AID 2284212);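 further: cells fixed about two days after chemical exposure began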
In short: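 Rat cortical primary cells; compound added 2 h post-plating, 1/10 dilution of working solution. Anti-betaIII-tubulin/AF488 ICC; ArrayScan neurite count vs DMSO.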

[12] = CCTE_Mundy_HCI_Cortical_NOG_NeuriteLength: CCTE's Neurite Outgrowth Assay in rat cortical cells for Neurite Length, Mundy Lab (AID 2284213);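 on AC50: neurites imaged about 48 to 50 h after chemical exposure began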
In short: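 First, rat primary cortical cells were plated and, 2 h later, given test chemical as a 1/10 dilution. Finally, βIII-tubulin immunostaining enabled automated imaging of neurite length.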

[13] = CCTE_Mundy_HCI_Cortical_Synap_Neur_Matur_NeuriteLength: CCTE's Synaptogenesis and Neurite Maturation Assay in rat cortical cells for Neurite Length, Mundy Lab (AID 2284214)
In short: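 DMSO-normalised neurite length, from high-content imaging of anti-MAP2-stained rat cortical cells fixed at DIV 12. Glia were suppressed with AraC (DIV 5) before chemical exposure from DIV 7.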

[14] = CCTE_Mundy_HCI_Cortical_Synap_Neur_Matur_NeuriteSpotCountPerNeuron: CCTE's Synaptogenesis and Neurite Maturation Assay in rat cortical cells for Neurite Spot Count per Neuron Count, Mundy Lab (AID 2284215)
In short: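 Rat primary cortical cells received AraC at DIV 5, then chemicals with a media change at DIV 7, and were fixed at DIV 12. Synaptophysin puncta on MAP2-stained neurites per neuron were counted by high-content imaging, fitted relative to DMSO.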

[15] = TAMU_PeakParms_SingleDonor1434_Chronotropy: Texas A&M University (TAMU) 1.5-hr Human Induced Pluripotent Stem Cell (iPSC)-derived Cardiomyocytes Calcium (Ca+2) Flux Assay for Cardiotoxicity: Chronotropy (changes in peak frequency) (AID 2284217); conditions: actives raise or lower the signal
In short: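 Beat rate, as mean Ca2+-flux peak frequency, was read from donor 1434 iPSC cardiomyocytes 90 min after exposure to 0.2–100 uM test chemical (0.5% DMSO). Wells that stopped beating were excluded; EC05 from bidirectional DMSO-referenced fitting.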

[16] = UKN2_HCS_IMR90_neural_migration: University of Konstanz (UKN) Leist Lab Neural Crest Cell Migration Assay in human induced IMR90 Pluripotent Stem Cells (UKN2) (AID 2284204); conditions: actives raise or lower the signal
In short: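 High-content imaging of calcein-AM and Hoechst stained cells quantifies migration into a stopper-defined gap after 24 h compound exposure. Neural crest cells from IMR90 iPSC migrated 24 h in EGF/FGF N2-S medium before dosing; DMSO baseline.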

[17] = UKN5_HCS_SBAD2_cell_viability: Viability Assessment in the University of Konstanz (UKN) Leist Lab Neurite Outgrowth Assay in human iPSC-derived immature Dorsal Root Ganglia Neurons (UKN5) (AID 2284056)
In short: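 iPSC-derived immature peripheral neurons (SBAD2) seeded on Matrigel with CHIR99021, SU5402 and DAPT, dosed 1 h later for 24 h. Viability from Hoechst H-33342 and calcein-AM live staining, high-content imaging; bidirectional fit versus DMSO.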

[18] = UKN5_HCS_SBAD2_neurite_outgrowth: University of Konstanz (UKN) Leist Lab Neurite Outgrowth Assay in human iPSC-derived immature Dorsal Root Ganglia Neurons (UKN5) (AID 2284070); conditions: actives raise or lower the signal
In short: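 Neurite outgrowth is quantified as calcein-AM-labelled neurite area in human iPSC-derived peripheral neurons treated for 24 h, starting 1 h after plating in medium with CHIR99021 (1.5 uM), SU5402 (5 uM) and DAPT (5 uM).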

[19] = UKN4_HCS_LUHMES_neurite_outgrowth: University of Konstanz (UKN) Leist Lab Neurite Outgrowth Assay in human LUHMES cells (UKN4) (AID 2284206); conditions: actives raise or lower the signal
In short: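 Neurite area in dopaminergic-model LUHMES neurons is measured by high-content imaging of calcein-AM after 24 h treatment starting shortly after day-2 replating; Hoechst staining tracks viability.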

DIO3 (gene 1735) = test: CCTE_GLTED_hDIO3: CCTE's human Deiodinase 3 (DIO3) Inhibition Assay, Great Lakes Toxicology and Ecology Division (GLTED) Lab (AID 2284055; active means hit-call score of the fitted dose curve at least 0.9, where 1 is the maximum;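 further: potency is for inhibition seen as loss of released iodide signal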)
In short: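 Steps: incubate adenovirus-produced hDIO3 with chemical for 3 hours; detect freed iodide via cerium-arsenic Sandell-Kolthoff colorimetry; compare with DMSO baseline.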

Measured: AC50

Clc1ccc(C(c2ccc(Cl)cc2)C(Cl)Cl)cc1
inactive: [4] | [6]
active: [1] 3210 nM | [2] 4950 nM | [3] 3970 nM | [5] 5140 nM | [7] 2010 nM | [8] 3890 nM

[Cl-].[Cl-].[Hg+2]
active: [1] 382 nM | [2] 894 nM | [3] 423 nM | [4] 32.6 µM | [5] 559 nM | [6] 30.6 µM | [8] 660 nM
inactive: [7]

CCN(CC)N=O
inactive: [4]

CC(C)(C)C(O)(CCc1ccc(Cl)cc1)Cn1cncn1 (centres undefined)
inactive: [1] | [3] | [4] | [5] | [6] | [9] | [10] | [11] | [12] | [14] | [15]
active: [2] 15000 nM | [7] 2240 nM | [8] 15000 nM | [13] 10200 nM

c1ccc(NNc2ccccc2)cc1
inactive: [4]

Nc1cc(Cl)cc(C(=O)O)c1Cl
inactive: [1] | [2] | [3] | [7] | [8] | [10] | [11] | [12] | [13] | [14]

CCCCOC(=O)c1ccccc1C(=O)OCc1ccccc1
active: [9] 82000 nM
inactive: [1] | [2] | [3] | [4] | [5] | [6] | [7] | [8] | [16] | [10] | [11] | [12] | [13] | [14]

CCC[CH2][Sn]([Cl])([CH2]CCC)[CH2]CCC
active: [1] 13.8 nM | [2] 63.2 nM | [3] 77.7 nM | [17] 306 nM | [4] 1.92 µM and 3.06 µM | [18] 109 nM | [5] 81.4 nM | [6] 29.7 µM and 15 µM | [7] 23.1 nM | [8] 77.2 nM | [16] 195 nM | [19] 119 nM | [9] 112 nM | [10] 37.5 nM | [11] 112 nM | [12] 88.2 nM | [13] 46.8 nM | [14] 37 nM

CC(C)(OOC(C)(C)c1ccccc1)c1ccccc1
inactive: [4] | [6]

O=[N+]([O-])C(Br)(CO)CO
active: [4] 26.9 µM

OCCOCCO
inactive: [1] | [2] | [3] | [7] | [8] | [9] | [10] | [11] | [12] | [13] | [14]

CCCCCCCCn1sccc1=O
inactive: [4] | [6] | [15]
active: DIO3 (gene 1735) 17500 nM

O=Cc1ccco1
inactive: [4] | [6]

CCC(C)c1ccc(O)cc1 (centres undefined)
inactive: [4] | [6]

COC(=O)Nc1nc2ccccc2[nH]1
active: [2] 12500 nM | [3] 5940 nM | [5] 7640 nM | [7] 5190 nM | [8] 5110 nM | [9] 18400 nM | [12] 12500 nM | [13] 4050 nM
inactive: [1] | [4] | [16] | [10] | [11] | [14]

O=[N+]([O-])c1ccc(Oc2ccc(Cl)cc2Cl)cc1
inactive: [4]

C1=Cc2cccc3cccc1c23
inactive: [1] | [2] | [3] | [5] | [7] | [8]
active: [15] 50000 nM

CCCCCOC(=O)c1ccccc1C(=O)OCCCCC
inactive: [4]

O=P(OCCCl)(OCCCl)OCCCl
inactive: [1] | [2] | [3] | [4] | [5] | [6] | [7] | [8] | [9] | [15]

CCN(CC)CCO
inactive: [4] | [6]

C[C@]12C=CC3=C4CCC(=O)C=C4CC[C@H]3[C@@H]1CC[C@@H]2O
active: DIO3 (gene 1735) 23500 nM
